Measurements as given in PubChem BioAssay (Tox21).
Results filed as inconclusive are left out. The source made the active and inactive calls. Unless noted, calls come from the whole dose curve; as a rule, active = well fitted curve in the direction sought with a large enough effect in the repeat runs; inconclusive = weak or mixed curves; inactive = no such curve, though single readings can be large; an effect the other way counts as inactive or inconclusive.

Experiments:
[1] = target: Thyrotropin-releasing hormone receptor (Homo sapiens) (UniProt P34981); assay: qHTS assay to identify small molecule agonists of the thyrotropin-releasing hormone receptor (TRHR) signaling pathway (AID 1346891; calls by dose curve;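 note: HEK293 cells expressing TRHR with calcium dye readout; series mostly up to about 58 µM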)
Sequence of Thyrotropin-releasing hormone receptor (Homo sapiens) (P34981 whole entry, looked up): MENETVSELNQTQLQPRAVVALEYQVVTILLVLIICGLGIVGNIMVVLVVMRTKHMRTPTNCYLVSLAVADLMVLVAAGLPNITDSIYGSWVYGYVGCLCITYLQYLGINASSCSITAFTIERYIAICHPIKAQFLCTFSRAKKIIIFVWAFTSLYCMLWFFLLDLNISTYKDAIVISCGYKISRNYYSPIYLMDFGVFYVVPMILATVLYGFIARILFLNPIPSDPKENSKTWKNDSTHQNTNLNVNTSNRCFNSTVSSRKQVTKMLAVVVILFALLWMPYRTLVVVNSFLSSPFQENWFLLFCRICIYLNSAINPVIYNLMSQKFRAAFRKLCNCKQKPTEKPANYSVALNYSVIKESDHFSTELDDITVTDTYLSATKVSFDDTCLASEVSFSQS
How it was run: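 In 1536-format, 1500 TRHR-Hek293 cells per well grew 18 h, took up calcium dye for 2 h at 37 °C, received compound, and were read kinetically; 15-point titrations, triplicates.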

[2] = Human pregnane X receptor (PXR) small molecule agonists, qHTS cell viability counter screen (AID 1346977); note: nearly all actives have a fitted effect of over 50% in size; note: potency is the fitted concentration of half-maximal effect
How it was run: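 Readout is CellTiter-Fluor fluorescence from PXR-Luc HepG2 cells. Plated cells rested 5hr, then were treated with compounds for 24hr at 37C and 5% CO2, with reagent present during the last hour.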

[3] = Caspase-3/7 induction in HepG2 cells by small molecules, qHTS assay (AID 1346978); note: nearly all actives have a fitted effect of over 15% in size
How it was run: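 Wild-type HepG2 cells (2,000/well) were settled 5 h at 37 C, 5% CO2, then exposed to compounds in DMSO for 17 h. Caspase-3/7 activity was read by luminescence 30 min after adding Caspase-Glo 3/7 reagent at room temperature.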

[4] = Caspase-3/7 induction in CHO-K1 cells by small molecules, qHTS cell viability counter screen (AID 1346979); note: nearly all actives have a fitted effect of over 35% in size; note: potency is the fitted concentration of half-maximal effect
How it was run: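 To flag cytotoxic compounds, treated CHO-K1 wild-type cells were given CellTiter-Fluor at 16hr and read fluorescently after 1hr at 37C; the caspase-3/7 luminescence was measured in these same wells.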

[5] = Caspase-3/7 induction in CHO-K1 cells by small molecules, qHTS assay (AID 1346980); note: nearly all actives have a fitted effect of over 15% in size
How it was run: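 Wild-type cells were seeded at 1,500 per well and settled 5 hr at 37 C, 5% CO2, then exposed to DMSO-dissolved compounds for 17 hr. Caspase-Glo 3/7 reagent was added, and luminescence was read after 30min at room temperature.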

[6] = Caspase-3/7 induction in HepG2 cells by small molecules, qHTS cell viability counter screen (AID 1346981); note: nearly all actives have a fitted effect of over 30% in size; note: potency is the fitted concentration of half-maximal effect; for activity change, negative = cytotoxicity: series mostly up to about 92 µM
How it was run: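 In this quantitative HTS counter screen, compounds delivered in DMSO were left on unmodified HepG2 cells for 16 hr at 37 C. Viability was then determined fluorometrically with CellTiter-Fluor, in parallel with caspase-3/7 induction in the same wells.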

[7] = target: Nuclear receptor subfamily 1 group I member 2 (Homo sapiens) (UniProt O75469); assay: Human pregnane X receptor (PXR) small molecule agonists, qHTS assay (AID 1346982); note: nearly all actives have a fitted effect of over 35% in size; note: potency is the fitted concentration of half-maximal effect
Sequence of Nuclear receptor subfamily 1 group I member 2 (Homo sapiens) (O75469 whole entry, looked up): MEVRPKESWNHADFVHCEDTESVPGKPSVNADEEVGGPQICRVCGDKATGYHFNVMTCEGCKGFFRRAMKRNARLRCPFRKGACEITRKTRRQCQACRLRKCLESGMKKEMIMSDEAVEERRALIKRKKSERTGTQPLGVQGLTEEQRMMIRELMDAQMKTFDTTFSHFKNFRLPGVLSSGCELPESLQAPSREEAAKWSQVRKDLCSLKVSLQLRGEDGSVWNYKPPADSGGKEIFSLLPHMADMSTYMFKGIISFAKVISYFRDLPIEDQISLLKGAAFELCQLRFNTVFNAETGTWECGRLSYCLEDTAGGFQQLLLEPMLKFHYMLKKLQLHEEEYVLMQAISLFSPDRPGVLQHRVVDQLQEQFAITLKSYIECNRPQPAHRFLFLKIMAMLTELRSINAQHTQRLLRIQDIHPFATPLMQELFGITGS
How it was run: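 Reporter HepG2 cells expressing PXR-Luc are cultured in charcoal-stripped FBS (5%), treated with compounds for 24 hr at 37 C, and assayed by ONE-Glo luminescence after 30 min at room temperature.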

[8] = target: Cytochrome P450 2D6 (Homo sapiens) (UniProt P10635); assay: Cytochrome P450 Family 2 Subfamily D Member 6 (CYP2D6) small molecule antagonists: luciferase reporter qHTS assay (AID 1671196); note: nearly all actives have a fitted effect of over 50% in size; note: potency is the fitted concentration of half-maximal effect; for activity change, negative = inhibition: series mostly up to about 120 µM
Sequence of Cytochrome P450 2D6 (Homo sapiens) (P10635 whole entry, looked up): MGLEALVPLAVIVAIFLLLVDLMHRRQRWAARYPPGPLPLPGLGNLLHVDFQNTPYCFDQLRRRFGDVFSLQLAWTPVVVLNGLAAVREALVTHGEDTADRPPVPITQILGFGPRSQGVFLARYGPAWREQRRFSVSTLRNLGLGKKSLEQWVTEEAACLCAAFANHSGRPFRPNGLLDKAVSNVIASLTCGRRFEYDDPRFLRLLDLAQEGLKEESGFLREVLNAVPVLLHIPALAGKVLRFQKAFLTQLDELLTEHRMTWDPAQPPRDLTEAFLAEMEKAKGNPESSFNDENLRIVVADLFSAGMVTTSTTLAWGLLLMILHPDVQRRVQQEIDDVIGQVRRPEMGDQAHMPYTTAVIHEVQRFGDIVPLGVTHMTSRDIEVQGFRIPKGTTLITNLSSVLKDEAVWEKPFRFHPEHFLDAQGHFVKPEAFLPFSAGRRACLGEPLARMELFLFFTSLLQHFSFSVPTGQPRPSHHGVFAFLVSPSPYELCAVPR
How it was run: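 Test chemicals meet CYP2D6 plus proluciferin substrate (10 min, RT); NADPH regenerating solution then drives turnover for 1 h. Detection reagent halts the reaction; luminescence measured after 20 min.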

[9] = target: Cytochrome P450 1A2 (Homo sapiens) (UniProt P05177); assay: Cytochrome P450 Family 1 Subfamily A Member 2 (CYP1A2) small molecule antagonists: luciferase reporter qHTS assay (AID 1671199); note: nearly all actives have a fitted effect of over 50% in size; note: potency is the fitted concentration of half-maximal effect; for activity change, negative = inhibition: series mostly up to about 120 µM
Sequence of Cytochrome P450 1A2 (Homo sapiens) (P05177 whole entry, looked up): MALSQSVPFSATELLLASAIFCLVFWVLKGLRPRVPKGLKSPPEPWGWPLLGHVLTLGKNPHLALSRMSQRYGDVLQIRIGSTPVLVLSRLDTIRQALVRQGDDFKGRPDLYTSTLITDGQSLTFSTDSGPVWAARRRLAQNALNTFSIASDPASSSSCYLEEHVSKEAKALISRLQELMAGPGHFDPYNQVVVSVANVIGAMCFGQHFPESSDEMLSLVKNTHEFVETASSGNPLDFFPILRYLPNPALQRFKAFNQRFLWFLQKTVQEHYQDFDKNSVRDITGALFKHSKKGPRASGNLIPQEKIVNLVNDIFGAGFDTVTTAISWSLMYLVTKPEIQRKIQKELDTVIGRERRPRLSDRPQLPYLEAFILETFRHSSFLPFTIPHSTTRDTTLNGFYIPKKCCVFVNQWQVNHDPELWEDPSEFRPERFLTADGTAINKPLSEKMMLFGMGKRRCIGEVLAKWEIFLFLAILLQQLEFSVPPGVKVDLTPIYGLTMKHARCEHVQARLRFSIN
How it was run: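 Steps: enzyme-substrate mix dispensed; test compounds and furafylline control pinned in; 10 min room temperature; NADPH regeneration solution added, 1 h; reaction stopped with luciferin detection reagent; luminescence read after 20 min.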

[10] = target: Voltage-gated inwardly rectifying potassium channel KCNH2 (Homo sapiens) (UniProt Q12809); assay: Human Ether-a-go-go-Related Gene (hERG) channel small molecule antagonists: fluorescence cell-based qHTS assay (AID 1671200); note: nearly all actives have a fitted effect of over 50% in size; note: potency is the fitted concentration of half-maximal effect;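 for activity change, negative = inhibition: hERG-expressing U2OS cells given a thallium stimulus after FluxOR II dye loading; series mostly up to about 77 µM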
Sequence of Voltage-gated inwardly rectifying potassium channel KCNH2 (Homo sapiens) (Q12809 whole entry, looked up): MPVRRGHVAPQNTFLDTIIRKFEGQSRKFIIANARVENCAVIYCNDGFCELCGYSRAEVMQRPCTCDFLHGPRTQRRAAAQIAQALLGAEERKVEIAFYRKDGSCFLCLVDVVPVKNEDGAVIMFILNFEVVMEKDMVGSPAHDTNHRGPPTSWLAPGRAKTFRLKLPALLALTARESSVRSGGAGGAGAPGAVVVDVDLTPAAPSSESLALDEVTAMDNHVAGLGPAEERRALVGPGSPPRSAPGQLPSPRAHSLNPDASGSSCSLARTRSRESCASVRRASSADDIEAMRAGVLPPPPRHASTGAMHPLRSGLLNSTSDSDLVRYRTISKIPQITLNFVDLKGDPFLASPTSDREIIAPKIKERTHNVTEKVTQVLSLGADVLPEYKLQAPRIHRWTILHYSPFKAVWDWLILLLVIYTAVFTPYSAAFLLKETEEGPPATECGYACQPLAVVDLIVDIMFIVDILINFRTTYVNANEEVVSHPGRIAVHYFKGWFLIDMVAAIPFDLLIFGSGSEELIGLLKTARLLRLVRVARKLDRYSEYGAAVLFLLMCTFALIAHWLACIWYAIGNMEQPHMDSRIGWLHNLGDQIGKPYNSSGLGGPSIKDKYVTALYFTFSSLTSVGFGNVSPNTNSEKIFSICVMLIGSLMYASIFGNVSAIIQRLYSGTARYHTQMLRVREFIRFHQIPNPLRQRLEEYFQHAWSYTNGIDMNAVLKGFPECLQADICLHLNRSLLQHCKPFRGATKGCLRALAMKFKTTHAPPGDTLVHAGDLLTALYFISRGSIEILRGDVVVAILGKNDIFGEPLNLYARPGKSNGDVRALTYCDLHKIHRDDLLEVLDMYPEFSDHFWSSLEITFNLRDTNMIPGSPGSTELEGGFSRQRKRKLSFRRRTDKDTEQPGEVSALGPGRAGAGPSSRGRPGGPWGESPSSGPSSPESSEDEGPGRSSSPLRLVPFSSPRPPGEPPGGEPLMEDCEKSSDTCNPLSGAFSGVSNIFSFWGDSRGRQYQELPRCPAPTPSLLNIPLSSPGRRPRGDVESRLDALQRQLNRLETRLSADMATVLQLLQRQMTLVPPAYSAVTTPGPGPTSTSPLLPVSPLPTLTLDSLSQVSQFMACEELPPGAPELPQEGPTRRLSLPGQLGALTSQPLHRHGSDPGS
How it was run: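 Measured: Tl+ flux via fluorescence (480/540 nm) in hERG-expressing U2OS cells after 1 h dye loading at room temperature.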

[11] = target: Cytochrome P450 3A4 (Homo sapiens) (UniProt P08684); assay: Cytochrome P450 Family 3 Subfamily A Member 4 (CYP3A4) small molecule antagonists: luciferase reporter qHTS assay (AID 1671201); note: nearly all actives have a fitted effect of over 50% in size; note: potency is the fitted concentration of half-maximal effect; for activity change, negative = inhibition: series mostly up to about 120 µM
Sequence of Cytochrome P450 3A4 (Homo sapiens) (P08684 whole entry, looked up): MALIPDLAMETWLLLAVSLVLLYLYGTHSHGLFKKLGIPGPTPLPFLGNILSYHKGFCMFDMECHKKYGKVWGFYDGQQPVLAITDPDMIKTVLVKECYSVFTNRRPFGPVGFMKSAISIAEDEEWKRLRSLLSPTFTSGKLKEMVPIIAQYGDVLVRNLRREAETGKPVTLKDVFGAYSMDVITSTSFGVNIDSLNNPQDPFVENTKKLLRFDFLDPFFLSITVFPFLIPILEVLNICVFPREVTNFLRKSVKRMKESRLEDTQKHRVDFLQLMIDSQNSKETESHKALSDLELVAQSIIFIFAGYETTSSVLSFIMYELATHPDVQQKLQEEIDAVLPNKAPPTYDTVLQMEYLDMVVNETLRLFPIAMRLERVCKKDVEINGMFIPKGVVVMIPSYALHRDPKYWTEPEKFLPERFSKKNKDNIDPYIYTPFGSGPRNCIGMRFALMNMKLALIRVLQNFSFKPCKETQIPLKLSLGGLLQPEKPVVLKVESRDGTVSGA
How it was run: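 Setup: enzyme-substrate mix, compound pin transfer, 10 min RT. Reaction: NADPH regeneration solution, 1 h RT. Readout: detection reagent stops turnover, luminescence measured after 20 min, expressed in relative luminescence units.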

[12] = target: Cytochrome P450 2C19 (Homo sapiens) (UniProt P33261); assay: Cytochrome P450 Family 2 Subfamily C Member 19 (CYP2C19) small molecule antagonists: luciferase reporter qHTS assay (AID 1671197); note: nearly all actives have a fitted effect of over 65% in size; note: potency is the fitted concentration of half-maximal effect; for activity change, negative = inhibition: series mostly up to about 120 µM
Sequence of Cytochrome P450 2C19 (Homo sapiens) (P33261 whole entry, looked up): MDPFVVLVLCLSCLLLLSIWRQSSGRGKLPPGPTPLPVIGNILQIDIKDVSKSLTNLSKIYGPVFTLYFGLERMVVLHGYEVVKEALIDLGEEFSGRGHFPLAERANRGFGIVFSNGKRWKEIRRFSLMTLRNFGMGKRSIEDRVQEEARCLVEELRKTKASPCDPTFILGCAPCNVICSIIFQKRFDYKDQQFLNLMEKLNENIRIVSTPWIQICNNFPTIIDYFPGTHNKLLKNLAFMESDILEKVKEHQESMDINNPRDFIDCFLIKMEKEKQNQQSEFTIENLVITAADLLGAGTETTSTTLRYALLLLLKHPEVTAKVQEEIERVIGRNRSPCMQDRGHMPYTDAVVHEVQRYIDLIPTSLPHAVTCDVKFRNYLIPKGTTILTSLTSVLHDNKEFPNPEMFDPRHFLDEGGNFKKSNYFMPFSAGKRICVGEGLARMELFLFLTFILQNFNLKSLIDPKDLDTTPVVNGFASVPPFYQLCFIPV
How it was run: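 P450-Glo CYP2C19 screening system; proluciferin substrate; DMSO compound stocks; 10 min RT preincubation; NADPH regeneration, 1 h at 37C; luciferin detection reagent, 20 min RT; luminescence as RLU.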

[13] = target: Cytochrome P450 2C9 (Homo sapiens) (UniProt P11712); assay: Cytochrome P450 Family 2 Subfamily C Member 9 (CYP2C9) small molecule antagonists: luciferase reporter qHTS assay (AID 1671198); note: nearly all actives have a fitted effect of over 50% in size; note: potency is the fitted concentration of half-maximal effect; for activity change, negative = inhibition: series mostly up to about 120 µM
Sequence of Cytochrome P450 2C9 (Homo sapiens) (P11712 whole entry, looked up): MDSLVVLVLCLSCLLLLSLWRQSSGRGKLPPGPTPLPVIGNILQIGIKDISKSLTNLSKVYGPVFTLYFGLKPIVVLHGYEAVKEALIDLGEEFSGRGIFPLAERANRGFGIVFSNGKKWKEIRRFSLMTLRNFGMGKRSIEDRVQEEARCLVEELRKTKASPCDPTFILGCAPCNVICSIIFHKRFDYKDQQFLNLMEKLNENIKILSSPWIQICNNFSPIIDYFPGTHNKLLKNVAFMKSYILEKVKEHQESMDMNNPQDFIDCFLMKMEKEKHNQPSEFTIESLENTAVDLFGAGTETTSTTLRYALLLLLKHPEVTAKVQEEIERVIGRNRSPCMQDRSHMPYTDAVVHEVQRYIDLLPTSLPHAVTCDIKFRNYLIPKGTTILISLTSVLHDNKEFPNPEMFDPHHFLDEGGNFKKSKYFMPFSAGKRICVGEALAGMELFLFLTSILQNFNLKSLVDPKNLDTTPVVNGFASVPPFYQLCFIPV
How it was run: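 CYP2C9 activity was measured with a P450-Glo proluciferin substrate. Enzyme–substrate mix was held with compound for 10 min at room temperature, then NADPH regeneration solution was added for 1 h at 37C. Luciferin product was read as luminescence.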

[14] = target: Nuclear receptor subfamily 1 group I member 2 (Rattus norvegicus) (UniProt Q9R1A7); assay: Rat pregnane X receptor (rPXR) activation by small molecules, qHTS assay (AID 1346983); conditions: rPXR luciferase reporter cells, One-Glo luminescence, 24 h; max activation: hits give high values; note: nearly all actives have a fitted effect of over 20% in size; note: potency is the fitted concentration of half-maximal effect
Sequence of Nuclear receptor subfamily 1 group I member 2 (Rattus norvegicus) (Q9R1A7 whole entry, looked up): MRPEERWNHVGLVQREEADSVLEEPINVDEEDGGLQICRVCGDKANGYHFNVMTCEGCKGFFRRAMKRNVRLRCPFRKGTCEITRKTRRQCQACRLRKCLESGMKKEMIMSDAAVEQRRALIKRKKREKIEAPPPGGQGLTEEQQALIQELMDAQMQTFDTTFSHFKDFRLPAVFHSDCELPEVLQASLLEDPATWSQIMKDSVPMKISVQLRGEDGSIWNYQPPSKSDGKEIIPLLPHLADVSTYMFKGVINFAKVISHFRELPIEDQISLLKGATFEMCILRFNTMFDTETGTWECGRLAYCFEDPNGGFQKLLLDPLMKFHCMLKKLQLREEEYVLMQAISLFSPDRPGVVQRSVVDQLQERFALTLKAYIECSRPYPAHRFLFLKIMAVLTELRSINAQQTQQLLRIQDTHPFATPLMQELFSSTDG
How it was run: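 Cell-based rPXR luciferase reporter assay, 2,000 cells per well, rested 5hr at 37 C before compound addition in DMSO, then 24 hr at 37 C. One-Glo reagent was added and luminescence read after 30 min at room temperature.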

[15] = target: Nuclear receptor subfamily 1 group I member 2 (Homo sapiens) (UniProt O75469); assay: CYP3A4 induction through human pregnane X receptor (PXR) by small molecules, qHTS assay (AID 1346984); note: nearly all actives have a fitted effect of over 40% in size; note: potency is the fitted concentration of half-maximal effect
How it was run: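 Induction measured in HepG2-based DPX-2 cells co-expressing human PXR and a CYP3A4 promoter-driven luciferase. After a 24-hour compound exposure, cells received CYP3A4 luciferin substrate at 3uM final for 3 hours, and light output was then recorded.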

[16] = target: Nuclear receptor subfamily 1 group I member 2 (Homo sapiens) (UniProt O75469); assay: Human pregnane X receptor (PXR) activation by small molecules, qHTS assay (AID 1346985); note: nearly all actives have a fitted effect of over 40% in size
How it was run: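 DPX-2 cells (HepG2 co-transfected with a PXR response element and a CYP3A4-promoter luciferase construct) were seeded at 2,000 per well, rested 5 hr at 37C, then exposed to DMSO-dissolved compounds for 24 hr. Activation was read as luciferase luminescence.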
% is set by controls: 0 for no effect and ±100 for the full control effect.

c1ccc(COCc2ccccc2)cc1
inactive: Potency [1] | Potency [2] | Potency [3] | Potency [4] | outcome [5] | Potency [6] | Potency [7] | Potency [8] | Potency [9] | Potency [10] | Potency [11]

CC(CCc1ccc2c(c1)OCO2)NN (configuration not stated)
active: Potency [8] 30.9 µM | Potency [12] 38.9 µM | Potency [13] 15.5 µM | Potency [9] 1.44 µM
inactive: Potency [1] | Potency [2] | Potency [3] | Potency [4] | outcome [5] | Potency [6] | Potency [7] | Potency [10]

CCCCCCOC(=O)CCCCCCCC(=O)OCCCCCC
inactive: Potency [1] | Potency [2] | Potency [3] | Potency [4] | outcome [5] | Potency [6] | Potency [7] | Potency [8] | Potency [12] | Potency [13] | Potency [10] | Potency [11]

CC(COc1ccc(C(C)(C)C)cc1)OS(=O)OCCCl (configuration not stated)
inactive: Potency [1] | Potency [3] | outcome [5] | Potency [8] | Potency [13] | Potency [9] | Potency [10] | Potency [11]
active: Potency [2] 12.3 µM | Potency [4] 10.9 µM | Potency [6] 15.4 µM | Potency [7] 9.74 µM

Nc1c(I)cc(I)c(C(=O)N(CCC(=O)O)c2ccccc2)c1I
inactive: Potency [1] | Potency [2] | Potency [3] | Potency [4] | outcome [5] | Potency [6] | Potency [8] | Potency [9] | Potency [10] | Potency [11]
active: Potency [7] 26.6 µM

O=C(Nc1ccc([N+](=O)[O-])cc1)Nc1ccc([N+](=O)[O-])cc1
inactive: Potency [1] | Potency [2] | Potency [3] | Potency [4] | outcome [5] | Potency [6] | Potency [7] | max activation [14] -0.532% | Potency [15] | Potency [16] | Potency [8] | Potency [12] | Potency [13] | Potency [9] | Potency [10] | Potency [11]

O=Cc1c(Cl)cccc1Cl
inactive: Potency [1] | Potency [2] | Potency [3] | Potency [4] | outcome [5] | Potency [6] | Potency [7] | Potency [12] | Potency [13] | Potency [10] | Potency [11]

CCCCCCOC(=O)C(C)C
inactive: Potency [1] | Potency [2] | Potency [3] | Potency [4] | outcome [5] | Potency [6] | Potency [7] | Potency [13] | Potency [10] | Potency [11]

CC(N)CN (configuration not stated)
inactive: Potency [1] | Potency [2] | Potency [3] | Potency [4] | outcome [5] | Potency [7] | Potency [9] | Potency [10] | Potency [11]
active: Potency [12] 60.5 µM

CN1C(=O)CC(C)(c2ccccc2)C1=O (configuration not stated)
inactive: Potency [1] | Potency [2] | Potency [3] | Potency [4] | outcome [5] | Potency [6] | Potency [7] | Potency [12] | Potency [13] | Potency [9] | Potency [10] | Potency [11]

O=C(CS)OCCOC(=O)CS
inactive: Potency [1] | Potency [2] | Potency [3] | Potency [4] | outcome [5] | Potency [6] | Potency [7] | Potency [12] | Potency [10]
active: Potency [9] 39.9 µM | Potency [11] 28.3 µM

CC1(C)O[C@@H]2C[C@H]3[C@@H]4CCC5=CC(=O)C=C[C@]5(C)[C@H]4[C@@H](O)C[C@]3(C)[C@]2(C(=O)CO)O1
active: Potency [14] 8.91 µM | Potency [15] 1.58 µM | Potency [8] 38.9 µM | Potency [11] 3.47 µM
inactive: Potency [1] | Potency [2] | Potency [3] | Potency [4] | outcome [5] | Potency [6] | Potency [12] | Potency [9] | Potency [10]

CC(C)CCCCCOC(=O)CCCCC(=O)OCCCCCC(C)C
active: Potency [13] 63.3 µM | Potency [11] 35.6 µM
inactive: Potency [1] | Potency [2] | Potency [3] | Potency [4] | outcome [5] | Potency [6] | Potency [8] | Potency [12] | Potency [9] | Potency [10]

NC(=O)Nc1ccc(Cl)c(Cl)c1
inactive: Potency [1] | Potency [2] | Potency [3] | Potency [4] | outcome [5] | Potency [6] | Potency [10] | Potency [11]
active: Potency [7] 48.4 µM | Potency [9] 8.91 µM

CN1CCN(c2c(F)cc3c(=O)c(C(=O)O)cn4c3c2OCN4C)CC1
inactive: activation [1] 0.19% [at 11.8 µM] | activity change, negative = cytotoxicity [2] 4.15% [at 19 µM] | caspase activation [3] 0.165% [at 19 µM] | activity change, negative = cytotoxicity [4] 3.06% [at 19 µM] | caspase-3/7 activation [5] 0.0403% [at 19 µM] | activation [7] -8.38% [at 19 µM] | max activation [14] -1.24% | Potency [15] | Potency [16] | activity change, negative = inhibition [8] -1.32% [at 23.6 µM] | activity change, negative = inhibition [12] -8.19% [at 23.6 µM] | activity change, negative = inhibition [13] 9.24% [at 23.6 µM] | Potency [9] | activity change, negative = inhibition [10] -1.8% [at 15.8 µM] | activity change, negative = inhibition [11] 3.15% [at 23.6 µM]

CCc1nn(CCCN2CCN(c3cccc(Cl)c3)CC2)c(=O)n1CCOc1ccccc1
inactive: Potency [1] | Potency [3] | outcome [5] | Potency [15] | Potency [13] | Potency [9]
active: Potency [2] 23.7 µM | Potency [4] 29.8 µM | Potency [7] 3.76 µM | Potency [14] 12.6 µM | Potency [8] 4.9 µM | Potency [10] 1.51 µM

COC(=O)c1cc(Cl)ccc1NS(=O)(=O)C(F)(F)F
active: Potency [9] 0.55 µM
inactive: Potency [1] | Potency [2] | Potency [3] | Potency [4] | outcome [5] | Potency [7] | Potency [12] | Potency [13] | Potency [10] | Potency [11]

CCCCCCCCCCCC[N+](C)(C)CC(=O)[O-]
inactive: Potency [1] | Potency [2] | Potency [3] | Potency [4] | outcome [5] | Potency [6] | Potency [7] | Potency [13] | Potency [10] | Potency [11]
active: Potency [9] 35.6 µM

CCCCCCCCCCOS(=O)(=O)O
inactive: Potency [1] | Potency [2] | Potency [3] | Potency [4] | outcome [5] | Potency [12] | Potency [9] | Potency [10] | Potency [11]
active: Potency [13] 44.6 µM
